PubChem BioAssay AID1159580 (chemical genetic matrix, 2015)
Out of some 5,500 compounds screened, about 2,000 (36%) were called active. Roughly 18% stayed inconclusive and do not appear here. Cut-off read from the data, not from the text of the source: active = normalized growth mostly below about 0.91 (no sharp cut-off); inconclusive = no clear call, values can overlap the other calls; inactive = mostly above about 0.92. This is one part of the list.

Assay: chemical genetic growth profiling, strain panel (AID 1159580);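 note: tested at 20 µM; growth read once vehicle control cultures reached saturation at 30 °C; 1 = growth at the plate median or of vehicle wells; lower values mean less growth of the strain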
Conditions: S. cerevisiae deletion strains, growth OD
[1] = locus YAL021C, strain ccr4, active compounds read low
[2] = locus YAL026C, strain drs2, active compounds read low
[3] = locus YAL030W, strain snc1, active compounds read low
[4] = locus YBL061C, strain skt5, active compounds read low
[5] = locus YBR009C, strain hhf1, active compounds read low
[6] = locus YBR023C, strain chs3, active compounds read low
[7] = locus YBR171W, strain sec66, active compounds read low
[8] = locus YBR231C, strain swc5, active compounds read low
[9] = locus YBR279W, strain paf1, active compounds read low
[10] = locus YCL011C, strain gbp2, active compounds read low
[11] = locus YCL016C, strain dcc1, active compounds read low
[12] = locus YCL061C, strain MRC1, active compounds read low
[13] = locus YCL069W, strain vba3, active compounds read low
[14] = locus YCR088W, strain abp1, active compounds read low
[15] = locus YDL005C, strain med2, active compounds read low
[16] = locus YDL040C, strain nat1, active compounds read low
[17] = locus YDR001C, strain nth1, active compounds read low
[18] = locus YDR069C, strain doa4, active compounds read low
[19] = locus YDR137W, strain rgp1, active compounds read low
[20] = locus YDR159W, strain sac3, active compounds read low
[21] = locus YDR297W, strain sur2, active compounds read low
[22] = locus YDR334W, strain swr1, active compounds read low
[23] = locus YDR335W, strain msn5, active compounds read low
[24] = locus YDR392W, strain spt3, active compounds read low
[25] = locus YEL003W, strain gim4, active compounds read low
[26] = locus YEL037C, strain rad23, active compounds read low
[27] = locus YEL061C, strain CIN8 (second series), active compounds read low
[28] = locus YER015W, strain faa2, active compounds read low
[29] = locus YER016W, strain bim1, active compounds read low
[30] = locus YER111C, strain swi4, active compounds read low
[31] = locus YER155C, strain BEM2 (second series), active compounds read low
[32] = locus YFR010W, strain ubp6, active compounds read low
[33] = locus YGL167C, strain pmr1, active compounds read low
[34] = locus YGL173C, strain kem1, active compounds read low
[35] = locus YGL227W, strain vid30, active compounds read low
[36] = locus YGL240W, strain doc1, active compounds read low
[37] = locus YGL253W, strain hxk2, active compounds read low
[38] = locus YHR013C, strain ard1, active compounds read low
[39] = locus YHR027C, strain rpn1, active compounds read low
[40] = locus YHR030C, strain SLT2, active compounds read low
[41] = locus YHR079C, strain IRE1, active compounds read low
[42] = locus YHR142W, strain chs7, active compounds read low
[43] = locus YJL092W, strain hpr5, active compounds read low
[44] = locus YJL095W, strain BCK1 (second series), active compounds read low
[45] = locus YJL095W, strain BCK1, active compounds read low
[46] = locus YJL115W, strain asf1, active compounds read low
[47] = locus YJL129C, strain trk1, active compounds read low
[48] = locus YJL154C, strain vps35, active compounds read low
[49] = locus YJL164C, strain tpk1, active compounds read low
[50] = locus YJL166W, strain qcr8, active compounds read low
[51] = locus YJR066W, strain TOR1, active compounds read low
[52] = locus YKL160W, strain elf1, active compounds read low
[53] = locus YKR026C, strain gcn3, active compounds read low
[54] = locus YKR091W, strain srl3, active compounds read low
[55] = locus YLL001W, strain dnm1, active compounds read low
[56] = locus YLL026W, active compounds read low
[57] = locus YLL041C, strain sdh2, active compounds read low
[58] = locus YLR027C, strain aat2, active compounds read low
[59] = locus YLR113W, strain HOG1, active compounds read low
[60] = locus YLR221C, strain rsa3, active compounds read low
[61] = locus YLR258W, strain gsy2, active compounds read low
[62] = locus YLR262C, strain YPT6 (second series), active compounds read low
[63] = locus YLR320W, strain mms22, active compounds read low
[64] = locus YLR342W, strain FKS1, active compounds read low
[65] = locus YLR357W, strain rsc2, active compounds read low
[66] = locus YLR370C, strain arc18, active compounds read low
[67] = locus YLR384C, strain iki3, active compounds read low
[68] = locus YML120C, strain ndi1, active compounds read low
[69] = locus YMR058W, strain fet3, active compounds read low
[70] = locus YMR125W, strain sto1, active compounds read low
[71] = locus YMR129W, active compounds read low
[72] = locus YMR205C, strain PFK2, active compounds read low
[73] = locus YMR231W, strain pep5, active compounds read low
[74] = locus YNL071W, strain lat1, active compounds read low
[75] = locus YNL183C, strain NPR1, active compounds read low
[76] = locus YNL209W, strain ssb2, active compounds read low
[77] = locus YNL248C, strain rpa49, active compounds read low
[78] = locus YNL322C, strain KRE1 (second series), active compounds read low
[79] = locus YNR049C, strain mso1, active compounds read low
[80] = locus YOR001W, strain rrp6, active compounds read low
[81] = locus YOR070C, strain gyp1, active compounds read low
[82] = locus YOR080W, strain dia2, active compounds read low
[83] = locus YOR083W, strain WHI5, active compounds read low
[84] = locus YOR106W, strain vam3, active compounds read low
[85] = locus YOR231W, strain MKK1, active compounds read low
[86] = locus YOR265W, strain rbl2, active compounds read low
[87] = locus YOR270C, strain vph1, active compounds read low
[88] = locus YOR290C, strain snf2, active compounds read low
[89] = locus YPL051W, strain arl3, active compounds read low
[90] = locus YPL078C, strain atp4, active compounds read low
[91] = locus YPL106C, strain sse1, active compounds read low
[92] = locus YPL240C, strain hsp82, active compounds read low
[93] = locus YPL256C, strain CLN2, active compounds read low

Measured: normalized growth

C=CCSC[C@@H](N)C(=O)O
inactive: [1] 0.993 | [2] 0.986 | [3] 1.01 | [4] 0.996 | [5] 1 | [6] 0.987 | [7] 0.984 | [8] 1 | [9] 1 | [10] 0.982 | [11] 0.998 | [12] 0.981 | [13] 0.99 | [14] 0.994 | [15] 0.988 | [16] 1.01 | [17] 0.986 | [18] 0.994 | [19] 1.01 | [20] 0.991 | locus YDR195W, strain ref2 0.985 | [21] 1 | [22] 0.987 | [23] 0.997 | [24] 0.996 | [25] 0.996 | [26] 1.01 | [27] 0.999 | [28] 0.992 | [29] 1.01 | [30] 1.01 | [31] 1.03 | [32] 0.986 | [33] 0.992 | [34] 0.999 | [35] 0.986 | [36] 1 | [37] 0.993 | [38] 1 | [39] 1.01 | [40] 0.943 | [41] 0.96 | [42] 0.978 | [43] 0.989 | [44] 1.01 | [45] 0.936 | [46] 0.989 | [47] 0.992 | [48] 0.982 | [49] 1 | [50] 1 | [51] 0.901 | [52] 0.985 | [53] 0.986 | [54] 1.01 | [55] 0.987 | [56] 0.993 | [57] 0.985 | [58] 0.993 | [59] 0.973 | [60] 0.994 | [61] 0.99 | [62] 0.995 | [63] 1.01 | [64] 1.02 | [65] 1.01 | [66] 0.999 | [67] 0.993 | [68] 0.986 | [69] 0.992 | [70] 0.986 | [71] 0.985 | [72] 1 | [73] 0.998 | [74] 1 | [75] 0.914 | [76] 0.991 | [77] 0.995 | [78] 1 | [79] 0.997 | [80] 0.997 | [81] 0.992 | [82] 1 | [83] 1.02 | [84] 1 | [85] 0.968 | [86] 0.996 | [87] 1 | [88] 0.993 | [89] 0.998 | [90] 0.999 | [91] 0.986 | [92] 0.999 | [93] 0.948

C=CCSCC=C
inactive: [1] 0.972 | [2] 0.971 | [3] 0.962 | [4] 0.979 | [5] 0.981 | [6] 0.987 | [7] 0.965 | [8] 1.03 | [9] 0.992 | [10] 0.966 | [11] 0.975 | [12] 0.972 | [13] 0.98 | [14] 0.99 | [15] 0.985 | [16] 0.993 | [17] 0.96 | [18] 0.947 | [19] 0.971 | [20] 0.991 | locus YDR195W, strain ref2 0.961 | [21] 0.982 | [22] 0.935 | [23] 0.987 | [24] 0.916 | [25] 0.986 | [26] 0.972 | [27] 0.982 | [28] 0.958 | [29] 0.991 | [30] 0.966 | [31] 0.974 | [32] 0.953 | [33] 0.971 | [34] 0.941 | [35] 0.986 | [36] 0.981 | [37] 0.967 | [38] 0.957 | [39] 0.96 | [40] 1.03 | [41] 1.03 | [42] 0.934 | [43] 0.961 | [44] 0.996 | [45] 1.03 | [46] 0.938 | [47] 0.95 | [48] 0.978 | [49] 0.981 | [50] 0.977 | locus YJL187C, strain SWE1, active compounds read low 0.986 | [51] 0.931 | [52] 1 | [53] 0.989 | [54] 0.983 | [55] 0.966 | [56] 0.974 | [57] 0.975 | [58] 0.953 | [59] 1.02 | [60] 0.973 | [61] 0.989 | [62] 0.983 | [63] 0.995 | [64] 0.983 | [65] 0.963 | [66] 0.977 | [67] 0.99 | [68] 0.973 | [69] 0.97 | [70] 0.966 | [71] 0.979 | [72] 0.969 | [73] 0.98 | [74] 0.991 | [75] 0.94 | [76] 0.985 | [77] 0.98 | [78] 0.955 | [79] 0.964 | [80] 0.992 | [81] 0.976 | [82] 0.974 | [83] 0.989 | [84] 0.977 | [85] 1.02 | [86] 1.01 | [87] 0.945 | [88] 0.903 | [89] 0.991 | [90] 0.988 | [91] 0.943 | [92] 0.974 | [93] 1.03
